Screening results (PubChem)
Tb PYK inh: blocks Trypanosoma brucei pyruvate kinase; Q57TT1; TbPYK enzyme, Kinase-Glo Plus ATP luminescence, 45 min; Potency, µM (series often up to 76.8 µM), inactives show at the highest dose activity, negative = inhibition, most hits filed as inhibitors; 410,000 tested, 0.12% active; also: potency is read from the fitted curve at half-maximal effect; % is scaled to controls: 0 for no effect and ±100 for the full control effect; nearly all actives have a fitted effect of over 50% in size
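Luminescent Kinase-Glo Plus end-point after 45 min room-temperature reaction of T. brucei pyruvate kinase started with 130 uM ADP (final). Buffer TEA 50 mM pH 7.2 with KCl, MgCl2, BSA, Tween-20; titration-based qHTS with fitted concentration-effect curves.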
Shiga inhibitor: inhibitors of Shiga toxin in Vero cells. Vero cells, Shiga toxin protein synthesis inhibition reporter. 290,000 tested, 9.2% active. inhibition, % at 38.7 µM; in the data active = inhibition mostly above about 28%, no sharp cut-off; inactive = mostly below about 43%; also: 0% is about no effect
FBPA Giardia inh: Giardia lamblia aldolase inhibition; Potency, µM (top dose mostly 59.6 µM), without a hit: top-dose activity, negative = inhibition, actives largely listed as inhibitors; purified Giardia FBPA; 290,000 tested, 0.71% active; also: potency is read from the fitted curve at half-maximal effect; % is scaled to controls: 0 for no effect and ±100 for the full control effect; nearly all actives have a fitted effect of over 55% in size
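40 nM FBPA preincubated 10 min at RT with compound (up to 57.5 uM final), then substrate plus GAPDH/TPI/NAD/arsenate coupling and diaphorase/resazurin added. Fluorescence read after 20 min at RT, 525/598 nm.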
CHX counter: affects cycloheximide protein synthesis inhibition readout, counter-screen. cell reporter, cycloheximide protein synthesis inhibition counterscreen. max response, %. 300,000 tested, 12% active. AID 2314; in the data active = max response mostly above about 13%, no sharp cut-off; inactive = mostly below about 14%; also: read at 38.3 µM for the half of the compounds with a filed dose; 0% is about no effect
LmPK inhibitor: inhibitors of Leishmania mexicana pyruvate kinase | purified LmPK, Kinase-Glo ATP luminescence, 1 h | Potency, µM (series often up to 57.5 µM), for the others: top-dose activity change, negative = inhibition, usual class: inhibitors | 290,000 tested, 0.37% active; also: potency is read from the fitted curve at half-maximal effect; % is scaled to controls: 0 for no effect and ±100 for the full control effect
Target sequence (Q27686 whole entry, looked up): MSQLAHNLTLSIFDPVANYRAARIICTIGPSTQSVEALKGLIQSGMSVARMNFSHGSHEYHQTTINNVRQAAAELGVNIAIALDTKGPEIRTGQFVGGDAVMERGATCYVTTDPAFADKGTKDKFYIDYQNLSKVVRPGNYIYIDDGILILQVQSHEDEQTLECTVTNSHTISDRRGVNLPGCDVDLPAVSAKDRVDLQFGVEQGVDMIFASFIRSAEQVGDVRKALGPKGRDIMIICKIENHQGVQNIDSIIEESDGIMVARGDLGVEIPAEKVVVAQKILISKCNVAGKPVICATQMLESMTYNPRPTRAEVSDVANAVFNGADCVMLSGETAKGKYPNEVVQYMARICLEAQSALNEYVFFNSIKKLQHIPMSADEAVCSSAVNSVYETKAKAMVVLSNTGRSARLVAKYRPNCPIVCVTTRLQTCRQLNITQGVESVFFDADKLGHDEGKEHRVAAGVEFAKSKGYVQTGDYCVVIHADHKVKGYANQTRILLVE
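Screened at intermediate enzyme activity to detect both inhibitors and activators: LmPK at 0.1 nM, with a 0.5 nM enzyme column as activation reference. PEP 0.5 mM, ADP 0.1 mM; ATP detected by luminescence after 1 h.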
RE007 growth inh: less growth of the S. pombe RE007 Vpr strain; Potency, µM (titrated, usually from 92.2 µM), for inactives: at the top dose activity change, negative = less growth, actives largely listed as inhibitors; AID 651644; S. pombe RE007 Vpr strain, BacTiter-Glo ATP luminescence, 24 h; 360,000 tested, 0.21% active; active = well fitted falling curve with a large enough effect; inconclusive = small, poorly fitted or top-dose-only effect; inactive = no such curve, though single readings can be large or run the other way; also: potency is read from the fitted curve at half-maximal effect; % is scaled to controls: 0 for no effect and ±100 for the full control effect; nearly all actives have a fitted effect of over 50% in size
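Fission yeast RE007 carrying one integrated HIV-1 vpr copy, seeded at OD 0.01 in PMG+AL medium with 23 nL pinned compound. Grown 24 h at 30 degrees; viability read by BacTiter-Glo luminescence after 5 min.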
The depositor's hits bear a star; ? = inconclusive; . = not tested or not shown; + = active, no number. This excerpt belongs to a sample that is enriched for hits. Unless noted, calls follow the shape of the dose curve; as a rule, active = well fitted curve in the direction sought with a large enough effect; inconclusive = small, poorly fitted or top-dose-only effect, or another doubt; inactive = no such curve, though single readings can be large; an effect the other way counts as inactive or inconclusive.

SMILES | Tb PYK inh | Shiga inhibitor | FBPA Giardia inh | CHX counter | LmPK inhibitor | RE007 growth inh
O=C(O)CSCC(=O)Nc1ccc(-c2nc3ccccc3s2)cc1 | ? | 54* | 24% | 35* | -26% | -10%
CC(=O)N1CCN(C(=O)CC2OC(=O)c3ccccc32)CC1 (stereo unspecified) | -8% | -3 | -22% | 1 | 5% | 45µM*
CCN(CCO)C1CC(=O)N(c2ccccc2C)C1=O (stereo unspecified) | -6% | -1 | -14% | -2 | -1% | 22µM*
Clc1ccc(/C=N/Nc2ncnc3ccccc23)cc1Cl | 0% | 90* | -1% | 26* | 1% | 11%
O=C(c1cc(C2CC2)nn1-c1ccccc1)N1CCN(c2ccccn2)CC1 | -5% | . | . | . | . | -2%
CN(/N=C/c1cc(Cl)ccc1O)C1=NS(=O)(=O)c2ccccc21 | 5% | -3 | -4% | 8 | 0% | 5%
O=C(Nc1nc2cc3c(cc2s1)OCCO3)c1ccco1 | -18% | -14 | . | -8 | -27% | ?
O=C(Cc1ccc(NC(=O)C2CCN(C(=O)C3CCCC3)CC2)cc1)Nc1cccc(C(=O)N2CCCCC2)c1 | 5% | . | . | . | . | 8%
O=C(OCc1ccco1)c1ccc2c(c1)N(Cc1ccc([N+](=O)[O-])cc1)C(=O)c1ccccc1S2 | 0% | . | . | . | . | .
Cc1cccc(C)c1OCC(=O)Nc1ncn[nH]1 | -7% | -14 | -2% | -3 | -2% | 27%
COc1ccc(C(=O)Nc2ccc(NC(=O)c3cccc(OC)c3)cn2)cc1 | -5% | 28 | 8% | 8 | 1% | -1%
Clc1ccc(-c2noc(COc3ccccc3)n2)cc1 | 8% | 24 | 3% | -2 | -3% | -2%
O=C(NNC(=O)c1ccc[nH]1)Nc1cc(Cl)cc(Cl)c1 | -17% | 31 | 1% | 15* | 6% | -12%
CCn1c(SCC(=O)N2CC(C)OC(C)C2)nc2c([nH]c3ccccc32)c1=O (stereo unspecified) | -4% | 3 | . | 7 | 1% | -7%
NC(=O)C1CCN(Cc2ccc(OCc3ccccc3)cc2)CC1 | -3% | 54* | ? | 25* | 3% | 4%
O=C(NNc1nc(-c2ccc(Cl)cc2)cs1)c1ccco1 | -9% | 41* | 5% | 39* | 1% | 217%
FC(F)Oc1ccc(C2N=C(c3ccccc3)NO2)cc1 (stereo unspecified) | 1% | 79* | -9% | 45* | 0% | -19%
COc1ncc2nc(C)c(=O)n(Cc3ccc(F)cc3)c2n1 | . | . | 4% | . | . | .
CC(C)CNC(=O)COCc1cc(-c2ccc3c(c2)OCO3)on1 | -2% | 100* | 8% | 38* | 5% | -17%
CC(C)SCCCCOc1ccc2ccccc2c1 | 2% | 33 | 6% | 39* | -7% | -23%
Cc1cc(=O)[nH]c(N/N=C/c2c(C)nn(-c3ccccc3)c2C)n1 | 3% | 9 | -4% | 3 | 1% | 8%
CCOC(=O)c1cc(-c2ccccc2)n[nH]1 | -21% | 47* | 1% | 19* | 0% | 11%
O=C(c1ccc2c(Cl)c3c(nc2c1)CCCC3)N1CCN(c2cccc(C(F)(F)F)c2)CC1 | -5% | . | . | . | . | .
Cc1ccc(NC2=Nc3ccccc3CC2)cc1 | -12% | 32 | 3% | 11* | -20% | -16%
CC(C)(C)NC(=O)CSc1ncccc1-c1nc2ccccc2[nH]1 | -2% | 26* | -5% | 26* | 3% | 3%
SMILES | Tb PYK inh | Shiga inhibitor | FBPA Giardia inh | CHX counter | LmPK inhibitor | RE007 growth inh
O=C(Nc1ccc(OC(F)(F)F)cc1)c1cc2ccccn2n1 | -4% | . | . | . | . | .
CC(=O)Nc1sc(N/N=C/c2ccc(N(C)C)cc2)nc1-c1ccc(C)cc1 | -7% | 58* | -17% | 25* | -15% | 9%
Cc1ccccc1CSc1ccc(S(=O)(=O)N2CCCC2)cn1 | -8% | . | . | . | . | 1%
CCCCCCOc1ccc(CN2CCN(CCO)CC2)cc1 | 1% | 61* | 8% | 38* | -4% | -26%
Cc1nc(Cl)sc1C(=O)Nc1ccc(C(C)(C)C)cc1 | -4% | 91* | -15% | 50* | 0% | -7%
CCOC(=O)CSc1nc2cc3c(cc2cc1C#N)OCCO3 | 2% | 91* | 2% | 33* | 5% | 183%
CN(C)c1ccc2nc3ccc(=O)cc-3sc2c1 | ? | . | . | . | . | 45µM*
COc1ccc(NC(=O)N2CCCC(C(=O)NCCc3ccccc3)C2)cc1 (stereo unspecified) | -5% | 65* | -5% | 34* | -3% | -4%
Cc1ccc(CSc2nc3ccccc3c(=O)n2CCCC(=O)NCc2ccco2)cc1 | -6% | -14 | 2% | -1 | 4% | -6%
COc1ccc(NC(=O)NC(C)C2CC3CCC2C3)cc1 (stereo unspecified) | -2% | -2 | -9% | -2 | 7% | 15%
Cc1ccc(NC(=O)c2cc(-c3ccc(F)cc3)on2)cc1C | 0% | 35 | 6% | 20* | -2% | 4%
C=CCNC(=O)Cc1ccc(S(=O)(=O)N2CCOCC2)s1 | 0% | . | . | . | . | 1%
c1ccc(COc2cccc(CNCc3cccs3)c2)cc1 | -2% | 41 | -14% | 24* | 0% | -1%
COc1ccc(CCNC(=O)CSc2nc(=O)n3cc(C)ccc3n2)cc1OC | 0% | . | . | . | . | -17%
COC(=O)c1ccccc1NCC(=O)c1ccc(OC)cc1 | -8% | 34 | 1% | 12 | -10% | 7%
CCOc1ccc(-c2nc(=S)[nH][nH]2)cc1 | -29% | 29 | 8% | 41* | -10% | 16%
O=C(Nc1ccccc1)c1cccn(Cc2ccccc2)c1=O | -1% | 98* | 5% | 34* | -2% | -14%
COc1ccccc1CN1CCCC2(CCN(C(=O)c3cccc(F)c3)CC2)C1 | 13% | . | 2% | . | . | .
CCOc1ccc(C(=O)N/N=C/c2cccc3cccnc23)cc1 | 4% | 70 | -21% | 35* | 2% | -21%
CC(CN1CCCC1)OC(=O)c1ccc(Br)cc1 (stereo unspecified) | -6% | -5 | -15% | -3 | 2% | 1%
CC1(C(=O)Nc2ccccc2F)CCN1C(=O)Cc1ccc(-c2ccccc2)cc1 (stereo unspecified) | -7% | . | . | . | . | 5%
c1ccc(-c2cn3c(n2)CCC3)cc1 | 2% | 5 | 2% | 7 | 5% | -12%
Cc1cc(C)c[n+](-c2[nH]c(=O)sc2/C=N/N=C(\[O-])c2cccnc2)c1 | 0% | 11 | -11% | -5 | 0% | 1%
COC(=O)CSc1ncccc1-c1nc2ccccc2[nH]1 | 0% | + | -1% | 24* | -2% | -4%
Cc1cc(C)c(NC(=O)CSc2nc3nc(C)cc(C)n3n2)c(C)c1 | -7% | . | . | . | . | .
CN(C)CCCCCCN(C)C | 2% | . | . | . | . | .
CCC1C(=O)NCCN1C(=O)c1cccc(OC2CCN(S(=O)(=O)N(C)C)CC2)c1 (stereo unspecified) | 2% | 52 | . | 38* | -2% | 4%
CC(C)c1ccc(/C=C/c2ccc(=O)n(C)n2)cc1 | 0% | 93* | -4% | 27* | -17% | -1%
